rRNA inh HTS: inhibits bacterial ribosomal RNA function over humanized ribosomes; E. coli WT GFP vs humanized-ribosome RFP mutants, fluorescence, 24 h; active compounds read low; DMSO median 0, no signal -100; GFP signal change (wild-type ribosome), % (test concentration not listed); 350,000 compounds, 1.6% hits;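 active = significant combined selectivity score with lowered wild-type GFP, culture density cut under 30%, mutant RFP and density less affected; inactive = any of these conditions unmet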
FGF22 binding: binders of recombinant human FGF22 by thermal shift; activity (Tm shift, normalised), % at 9.99 µM; 340,000 compounds, 1.5% hits; SYPRO orange fluorescence; percent of sucrose octasulfate shift, DMSO zero; AID 651658;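 active = mean Tm shift, scaled 0 neutral to 100 positive control, at about 1.3% or above, every replicate too, limit read from the data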
proKLK7 act: activates the human kallikrein-7 zymogen; purified proKLK7, EDANS-DABCYL substrate fluorescence; 100% is mature enzyme control, 0% vehicle; activation, % at 7 µM; 370,000 compounds, 0.9% hits;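 active = activation above the mean of all tested compounds plus 3 SD, computed per campaign excluding outliers beyond control limits, cut at about 13% in these data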
ADAM17 inh: inhibitors of human ADAM17; 370,000 compounds, 0.83% hits; inhibition, % at 6.95 µM; P78536; recombinant ADAM17, EDANS/DABCYL FRET peptide cleavage;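 active = inhibition above the mean of compounds lying between control limits plus 3 SD, set per campaign, cut at about 8.5% in these data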;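 also: 0% = DMSO-only wells as the low control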
ADAM10 inh: inhibitors of human ADAM10 | O14672 | recombinant ADAM10, EDANS/DABCYL FRET peptide cleavage, 3 h | inhibition, % at 7 µM | 370,000 compounds, 0.62% hits;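 active = inhibition above a per-campaign cutoff equal to the mean of compounds falling between control-based bounds plus 3 SD, cut at about 20% in these data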;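 also: 0% = DMSO wells while the 100% control is not disclosed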
Target sequence (O14672 214-748 limits assumed): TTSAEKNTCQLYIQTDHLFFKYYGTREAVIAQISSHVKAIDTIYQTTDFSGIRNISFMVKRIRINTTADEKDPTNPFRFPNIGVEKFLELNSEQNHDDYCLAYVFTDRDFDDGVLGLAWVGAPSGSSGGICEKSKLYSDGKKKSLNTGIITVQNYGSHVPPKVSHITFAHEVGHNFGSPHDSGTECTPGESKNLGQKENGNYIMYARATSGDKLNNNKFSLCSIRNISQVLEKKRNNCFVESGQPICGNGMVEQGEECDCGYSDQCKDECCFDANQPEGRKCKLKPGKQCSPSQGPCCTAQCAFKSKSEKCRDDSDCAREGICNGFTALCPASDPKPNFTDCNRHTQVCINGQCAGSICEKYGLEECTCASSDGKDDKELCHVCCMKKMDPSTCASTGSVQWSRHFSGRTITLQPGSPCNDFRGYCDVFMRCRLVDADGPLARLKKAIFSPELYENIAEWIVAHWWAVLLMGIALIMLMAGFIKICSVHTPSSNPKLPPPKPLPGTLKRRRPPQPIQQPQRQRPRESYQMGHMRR
An asterisk follows results filed as active; x = no result given. Compounds with a hit are over-represented: about 3.8% of the library has one in this group of screens.

SMILES	rRNA inh HTS	FGF22 binding	proKLK7 act	ADAM17 inh	ADAM10 inh
COc1ccc(NC(=O)CN2CCN(c3ccccc3C)CC2)cc1	-31*	0	0	-1	0
COc1ccc(-c2csc(NC(=O)c3ccco3)n2)cc1	x	x	0	8	10
C1CCC(Nc2nc3nonc3nc2N2CCSCC2)C1	3	0	0	4	5
Cc1cc(Cl)ccc1OCC(=O)N1CC(C)CC(C)C1 (centres undefined)	x	x	0	-1	-5
O=C(NC(=O)c1cccc(F)c1)Nc1nc(-c2ccc(F)cc2)cc(C(F)(F)F)n1	10	44*	0	-1	1
COc1ccc2c3c(n(C)c2c1)[C@H](CO)N(C(=O)C1CCC1)CC31CN(C)C1	2	0	x	x	x
CN(C)c1cccc2c1c(NC(=O)Nc1ccccc1)nn2C	-18*	0	1	-16	-27
O=C(OCc1nnc(-c2ccc(Cl)cc2)o1)c1ccncc1	x	x	-1	-4	-11
CN1CCN(C(=O)C[C@@H]2CC[C@H]3[C@@H](COC[C@H](O)CN3C(=O)Nc3ccc(Cl)cc3)O2)CC1	-34*	0	x	x	x
Cc1ccccc1N1CCN(Cc2nc(Cc3ccccc3)no2)CC1	-28*	x	0	-3	-3
NS(=O)(=O)c1ccc(CNC(=S)Nc2ccc(F)c(Cl)c2)cc1	-28	43*	0	0	3
COc1ccc(C(=O)Nc2ccc3ccccc3c2)cc1OC	-2	0	3	-1	-2
NS(=O)(=O)c1ccc(NC(=O)C(Sc2ccccc2)c2ccccc2)cc1 (centres undefined)	-50	1.4*	1	4	2
O=C(C[n+]1cc(-c2ccc(Cl)c(Cl)c2)n2c1CCC2)OCc1ccccc1	-14*	0	0	5	-5
Cc1noc(C)c1S(=O)(=O)N(C)C[C@@H]1Oc2c(cccc2N(C)C)C(=O)N([C@H](C)CO)C[C@H]1C	0	0	x	x	x
COc1cccc(NC(=O)N(C)C[C@@H]2Oc3cc(C#Cc4ccccc4)ccc3S(=O)(=O)N([C@@H](C)CO)C[C@@H]2C)c1	2	1.4*	x	x	x
CCC(=O)N1CC2(CCN(C(=O)c3cccnc3)CC2)c2c([nH]c3cc(OC)ccc23)[C@H]1CO	-1	0	x	x	x
COc1ccc(N2CCN(C(=O)CSc3nnnn3-c3ccc4c(c3)OCCO4)CC2)cc1	-21*	-1	1	3	4
CS(=O)(=O)C1=NN2C(=N)/C(=C\c3ccc(OC(=O)c4ccco4)cc3)C(=O)N=C2S1	3	0	-1	-18	-49
C[C@@H]1CC=CC[C@H](c2ccc3c(c2)OCO3)NC(=O)[C@H](C)N(C)C(=O)c2ccccc2O1 (mixture of isomers)	-8	x	x	x	x
CC(=O)c1ccc(OCc2cn(CC(=O)c3ccc(O)cc3)nn2)c(C)c1	-31*	1	0	-2	-8
COc1cccc(NC(=O)CN2C(=O)CSc3ccc(S(=O)(=O)N4CCOCC4)cc32)c1	3	1	0	4	3
Cc1ccc(C(=O)NC(=S)c2c(C)cc3ccccn23)cc1	-15*	0	0	-3	-10
CN1[C@@H]2c3ccc(C4=CCCC4)c(=O)n3C[C@@H]2[C@@H](CO)[C@@H]1C(=O)NCc1ccccc1F	0	0	x	x	x
CN1C(=O)c2cc(NC(=O)C3CC3)ccc2OC[C@@H]2O[C@@H](CC(=O)NCc3ccccc3F)CC[C@H]21	2	x	x	x	x
SMILES	rRNA inh HTS	FGF22 binding	proKLK7 act	ADAM17 inh	ADAM10 inh
Cc1cc(C(=O)NCC(=O)OCC(=O)NCCc2ccccc2)ccc1[N+](=O)[O-]	7	44*	1	2	0
CC(/C=C1\SC(=S)N(C(C(=O)O)c2ccccc2)C1=O)=C\c1ccccc1 (centres undefined)	-27*	0	0	-1	7
Cc1nn(-c2ccncc2)c2c1C(=O)CC(C)(C)C2Br (centres undefined)	-1	0	0	-1	-11
O=C(C[C@H]1CC[C@H]2[C@@H](COC[C@@H](O)CN2S(=O)(=O)c2cccc(Cl)c2)O1)NC1CCC1	-3	0	x	x	x
COc1ccccc1N1CCN(C(=O)CCc2nnc3ccc(N4CCC(C)CC4)nn23)CC1	-23*	0	0	-1	-1
O=C(c1ccccc1)c1coc2ccc(O)c(Cl)c12	-45*	0	0	-3	6
CCC1=Nc2cc(C(=O)NCc3cccnc3)ccc2Sc2ccc(C)cc21	-22*	0	0	-2	-5
COc1ccc2c3c(n(C)c2c1)[C@@H](CO)N(C(=O)Nc1ccc(F)cc1)CC31CCN(C(=O)CN2CCOCC2)CC1	0	0	x	x	x
Cc1cccc(-n2c(C)cc(C(=O)NC3CCCCC3)c2C)c1	x	0	0	2	3
O=S(=O)(c1cccc(-c2csc(N/N=C/c3ccco3)n2)c1)N1CCOCC1	-23*	0	-1	-3	6
CC(=O)c1ccc(N(CC(=O)Nc2cc(C)on2)S(=O)(=O)c2ccc(C)cc2)cc1	9	43*	-1	0	3
COc1ccccc1C(=O)NC(=O)CSc1cccc[n+]1[O-]	6	44*	0	1	-4
COc1cccc([C@@H]2CC=C(C(=O)O)[C@H](c3cccc(Cl)c3)N2S(=O)(=O)c2ccc(C)cc2)c1	-32*	0	1	-3	9
S=C(NCc1ccco1)Nc1ccc(Br)cc1Cl	-37*	0	0	1	0
Cc1ccc(S(=O)(=O)N(C)C[C@@H]2OCCCC[C@H](C)Oc3ccc(N(C)C)cc3C(=O)N([C@@H](C)CO)C[C@@H]2C)cc1	-2	-1	x	x	x
C=CC[C@@H](CC(=O)N[C@@H](CO)Cc1ccccc1)C(=O)N[C@@H](COC(=O)[C@@H](CC=C)Cc1ccc(F)cc1)Cc1c[nH]c2ccccc12	20	0	1	1	-7
S=c1[nH]nc(-c2ccc3ccccc3n2)n1-c1ccccc1	2	0	0	3	1
COc1cc(CC(=O)N(CC(C)C)C2CCS(=O)(=O)C2)cc(OC)c1OC (centres undefined)	3	43*	0	-2	-2
CCCNC(=O)N1CC2(CCN(C(=O)C3CCCCC3)CC2)c2c([nH]c3cc(OC)ccc23)[C@@H]1CO	-2	0	x	x	x
CC(C)(C)c1ccc(CC(=O)N2CCC2(C)C(=O)NS(=O)(=O)c2cccc(Cl)c2)cc1 (centres undefined)	-33*	0	0	-2	-9
O=C1[C@H](Cc2ccc(C(F)(F)F)cc2)CCn2cc(nn2)COC[C@@H]2CCCCN12	-4	x	x	x	x
COc1ccc(NC(=O)N2CCCCN3[C@@H](CO)[C@H](c4ccc(-c5ccccc5C)cc4)[C@@H]3C2)cc1	-60	x	x	x	x

Compound activity from PubChem.
